Assay [1] concerns the target Nuclear receptor coactivator 3 (Homo sapiens) (UniProt Q9Y6Q9). Nature of the assay: SRC3 coactivator transcriptional activity inhibitors, confirmation, cell-based, luminescence, quadruplicate (AID 588792;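 active means mean inhibition over 43.08%, the solvent-only control mean plus 3 SD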;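 further: 0% = DMSO treated cells and 100% = gossypol at 36 µM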). As to conditions: HEK293 GAL4-SRC3 luciferase reporter, at 3.6 µM, active compounds read high. Background: Reporter assays use an easily measured gene product as a stand-in for the process of interest.

Assay [2] has as its system transactivating tegument protein VP16 (Human herpesvirus 1), Gal4-VP16 luciferase reporter. Briefly: VP16 transactivation inhibitors, counter-screen for SRC3 inhibitor project, cell-based, luminescence, high throughput (AID 588794; in the data active means inhibition above about 30%). The note with it: mammalian cells, VP16-driven luciferase reporter luminescence; at 3.6 µM; active compounds read high. Background: A counterscreen serves to expose hits that act by an unwanted route or on another target.

The target of assay [3] is Nuclear receptor coactivator 1 (Homo sapiens) (UniProt Q15788). Nature of the assay: SRC1 coactivator transcriptional activity inhibitors, confirmation, cell-based, luminescence, quadruplicate (AID 588820;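 active means mean inhibition above 46.68%, the untreated control wells mean plus 3 SD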;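 further: 0% = DMSO wells and 100% = gossypol 36 µM treated wells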). As to conditions: HEK293 GAL4-SRC1 luciferase reporter, at 3.6 µM, active compounds read high.
Assay [4] can be described thus: VP16 transactivation inhibitors, counter-screen for SRC1 inhibitor project, cell-based, luminescence, high throughput (AID 588824). The note with it: cell-based VP16 transactivation luciferase luminescence; at 3.6 µM; active compounds read high.
Assay [5] can be described thus: StAR promoter reporter inhibitors, counter-screen for LRH-1 inverse agonist project, cell-based, luminescence, high throughput (AID 651611; in the data active means inhibition above about 28%). The note with it: StAR promoter luciferase reporter counterscreen, at 3.6 µM, active compounds read high.
Assay [6] concerns the target Nuclear receptor subfamily 5 group A member 2 (Homo sapiens) (UniProt O00482). Briefly: LRH-1 (NR5A2) inverse agonists, retest, confirmation, cell-based, luminescence (AID 651613; in the data active means inhibition above about 42%;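 further: HEK293T cells co-transfected with LRH-1 and StAR promoter luciferase reporter; 0% = vehicle wells and 100% = parental cells lacking receptor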). As to conditions: cell-based LRH-1 luciferase reporter, inverse agonism; at 3.6 µM; active compounds read high.
The target in assay [7] is Steroidogenic factor 1 (Homo sapiens) (UniProt Q13285). Briefly: SF1 (NR5A1) inverse agonists, counter-screen for LRH-1 inverse agonist project, cell-based, luminescence, high throughput (AID 651614; in the data active means inhibition above about 44%;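 further: cells cotransfected with StAR promoter reporter and SF1 expression vector; 0% = vehicle on cells with receptor and 100% = vehicle on cells lacking receptor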). As to conditions: cell-based SF1 luciferase reporter, at 3.6 µM, active compounds read high.
Assay [8] in a line: VP16 transactivation reporter inhibitors, counter-screen for LRH-1 inverse agonist project, cell-based, luminescence, high throughput (AID 651615; in the data active means inhibition above about 33%). As to conditions: Gal4-VP16 luciferase reporter cells, at 3.6 µM, active compounds read high.

Unmarked numbers belong to inactive results. Activity calls are given as the source filed them. Unless noted, no stated cut-off is given here; in the data, active means inhibition above about 25%; inactive means the rest.

Chain of Nuclear receptor coactivator 1 (Homo sapiens) (Q15788 whole entry, looked up, the tested form may be a part): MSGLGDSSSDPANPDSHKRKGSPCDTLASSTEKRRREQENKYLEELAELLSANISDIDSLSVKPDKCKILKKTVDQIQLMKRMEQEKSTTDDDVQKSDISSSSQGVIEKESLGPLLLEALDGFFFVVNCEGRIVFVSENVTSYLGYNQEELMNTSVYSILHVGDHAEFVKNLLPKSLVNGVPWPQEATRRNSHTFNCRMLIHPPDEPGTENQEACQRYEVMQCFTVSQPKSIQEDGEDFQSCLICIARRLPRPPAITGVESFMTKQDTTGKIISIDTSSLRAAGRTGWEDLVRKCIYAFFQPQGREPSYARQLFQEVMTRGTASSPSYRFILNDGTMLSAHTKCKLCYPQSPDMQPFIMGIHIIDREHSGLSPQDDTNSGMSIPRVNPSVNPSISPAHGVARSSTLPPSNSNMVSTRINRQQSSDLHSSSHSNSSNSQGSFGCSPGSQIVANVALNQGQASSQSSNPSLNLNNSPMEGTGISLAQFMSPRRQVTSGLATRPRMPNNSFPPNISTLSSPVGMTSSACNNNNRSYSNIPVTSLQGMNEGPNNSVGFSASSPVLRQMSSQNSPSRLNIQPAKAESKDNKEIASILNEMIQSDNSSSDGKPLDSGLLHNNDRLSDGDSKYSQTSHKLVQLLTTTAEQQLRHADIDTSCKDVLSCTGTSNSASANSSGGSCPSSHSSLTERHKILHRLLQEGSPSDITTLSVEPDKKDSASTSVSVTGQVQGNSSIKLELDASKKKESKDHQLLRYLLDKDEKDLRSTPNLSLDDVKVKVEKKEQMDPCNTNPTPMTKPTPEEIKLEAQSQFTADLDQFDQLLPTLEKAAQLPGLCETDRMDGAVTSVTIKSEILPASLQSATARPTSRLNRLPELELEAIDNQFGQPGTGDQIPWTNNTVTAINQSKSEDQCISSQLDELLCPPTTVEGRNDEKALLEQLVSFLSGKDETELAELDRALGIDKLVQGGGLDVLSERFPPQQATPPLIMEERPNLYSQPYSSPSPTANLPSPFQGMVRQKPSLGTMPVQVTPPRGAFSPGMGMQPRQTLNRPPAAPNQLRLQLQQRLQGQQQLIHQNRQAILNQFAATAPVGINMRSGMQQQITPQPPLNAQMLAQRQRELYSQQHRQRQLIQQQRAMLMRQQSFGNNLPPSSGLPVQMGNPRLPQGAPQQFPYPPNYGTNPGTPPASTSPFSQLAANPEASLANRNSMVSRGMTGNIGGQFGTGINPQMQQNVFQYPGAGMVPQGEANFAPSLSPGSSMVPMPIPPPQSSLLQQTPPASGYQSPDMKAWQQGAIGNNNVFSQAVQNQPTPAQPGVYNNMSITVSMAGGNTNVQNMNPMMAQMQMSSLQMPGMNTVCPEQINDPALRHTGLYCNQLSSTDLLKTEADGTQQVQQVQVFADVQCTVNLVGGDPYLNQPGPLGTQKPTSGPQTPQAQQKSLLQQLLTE
Chain of Nuclear receptor coactivator 3 (Homo sapiens) (Q9Y6Q9 whole entry, looked up, the tested form may be a part): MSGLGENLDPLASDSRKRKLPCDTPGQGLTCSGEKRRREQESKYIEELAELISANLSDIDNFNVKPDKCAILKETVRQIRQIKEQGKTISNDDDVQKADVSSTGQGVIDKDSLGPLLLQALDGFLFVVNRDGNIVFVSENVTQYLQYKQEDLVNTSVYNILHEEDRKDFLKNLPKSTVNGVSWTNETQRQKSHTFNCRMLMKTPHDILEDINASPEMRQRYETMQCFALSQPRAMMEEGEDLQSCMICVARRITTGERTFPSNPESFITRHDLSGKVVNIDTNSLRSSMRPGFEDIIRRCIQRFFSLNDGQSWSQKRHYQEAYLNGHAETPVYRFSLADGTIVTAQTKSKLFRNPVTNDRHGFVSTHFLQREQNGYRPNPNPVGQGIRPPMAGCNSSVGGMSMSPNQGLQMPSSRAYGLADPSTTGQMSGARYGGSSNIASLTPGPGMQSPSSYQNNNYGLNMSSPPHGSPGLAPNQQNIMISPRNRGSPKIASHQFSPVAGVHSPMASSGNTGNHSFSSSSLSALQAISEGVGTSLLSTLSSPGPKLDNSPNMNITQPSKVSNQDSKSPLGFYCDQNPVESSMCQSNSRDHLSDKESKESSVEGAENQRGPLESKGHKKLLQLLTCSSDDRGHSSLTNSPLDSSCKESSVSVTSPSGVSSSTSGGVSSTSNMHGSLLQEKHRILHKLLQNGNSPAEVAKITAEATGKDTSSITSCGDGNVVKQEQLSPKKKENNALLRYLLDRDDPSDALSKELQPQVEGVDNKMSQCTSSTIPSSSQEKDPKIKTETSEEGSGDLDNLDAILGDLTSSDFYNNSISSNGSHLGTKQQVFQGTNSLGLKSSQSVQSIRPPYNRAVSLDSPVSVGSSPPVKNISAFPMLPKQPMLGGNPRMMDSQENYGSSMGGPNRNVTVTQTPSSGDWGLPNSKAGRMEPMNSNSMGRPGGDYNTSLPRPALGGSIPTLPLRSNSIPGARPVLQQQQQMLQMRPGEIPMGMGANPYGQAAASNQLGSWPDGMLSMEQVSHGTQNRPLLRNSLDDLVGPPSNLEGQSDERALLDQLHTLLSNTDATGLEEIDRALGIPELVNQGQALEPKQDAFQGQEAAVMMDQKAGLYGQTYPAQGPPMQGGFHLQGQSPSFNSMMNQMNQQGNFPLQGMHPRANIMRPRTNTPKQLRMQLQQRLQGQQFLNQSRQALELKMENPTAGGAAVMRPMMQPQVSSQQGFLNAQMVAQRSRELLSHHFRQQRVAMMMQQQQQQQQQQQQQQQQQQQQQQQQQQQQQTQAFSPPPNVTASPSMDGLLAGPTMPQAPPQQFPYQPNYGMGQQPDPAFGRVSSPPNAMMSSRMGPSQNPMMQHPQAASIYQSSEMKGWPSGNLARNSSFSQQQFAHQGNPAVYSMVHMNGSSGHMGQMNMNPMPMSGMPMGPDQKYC
Chain of Nuclear receptor subfamily 5 group A member 2 (Homo sapiens) (O00482 whole entry, looked up): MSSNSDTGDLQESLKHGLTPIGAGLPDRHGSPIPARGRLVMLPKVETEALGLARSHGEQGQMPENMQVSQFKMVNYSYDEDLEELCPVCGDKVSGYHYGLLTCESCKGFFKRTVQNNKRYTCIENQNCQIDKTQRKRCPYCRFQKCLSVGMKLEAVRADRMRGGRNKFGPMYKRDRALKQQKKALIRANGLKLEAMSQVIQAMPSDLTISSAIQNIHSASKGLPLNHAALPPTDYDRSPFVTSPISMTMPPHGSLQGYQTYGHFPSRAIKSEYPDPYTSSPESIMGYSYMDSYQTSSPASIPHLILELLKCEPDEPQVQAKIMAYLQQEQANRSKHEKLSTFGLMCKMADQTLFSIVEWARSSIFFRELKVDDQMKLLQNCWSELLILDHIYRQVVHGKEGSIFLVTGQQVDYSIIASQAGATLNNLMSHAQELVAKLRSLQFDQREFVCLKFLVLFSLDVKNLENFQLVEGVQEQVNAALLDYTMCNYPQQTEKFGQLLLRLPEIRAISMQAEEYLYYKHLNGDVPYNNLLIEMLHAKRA
Chain of Steroidogenic factor 1 (Homo sapiens) (Q13285 whole entry, looked up, the tested form may be a part): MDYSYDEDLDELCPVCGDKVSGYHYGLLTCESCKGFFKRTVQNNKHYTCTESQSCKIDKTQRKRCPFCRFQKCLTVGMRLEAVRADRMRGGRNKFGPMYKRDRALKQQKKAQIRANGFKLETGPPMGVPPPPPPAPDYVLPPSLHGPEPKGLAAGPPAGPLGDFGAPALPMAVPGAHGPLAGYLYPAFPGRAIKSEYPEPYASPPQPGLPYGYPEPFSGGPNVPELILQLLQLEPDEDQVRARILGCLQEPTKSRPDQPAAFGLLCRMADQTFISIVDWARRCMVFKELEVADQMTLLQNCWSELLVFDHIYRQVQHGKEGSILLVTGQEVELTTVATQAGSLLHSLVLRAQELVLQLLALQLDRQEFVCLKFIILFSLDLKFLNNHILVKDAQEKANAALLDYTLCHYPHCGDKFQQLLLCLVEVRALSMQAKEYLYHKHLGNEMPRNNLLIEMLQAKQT

Turning to `COc1ccc(-c2oc3ccc(N4CCOCC4)cc3c2C#CCO)cc1`, the inhibition – broadly, the change of the read-out against control, counted positive when it falls – was 10.8% in assay [1]; 21.3% in assay [2]; -22.7% in assay [3]; 18.5% in assay [4]; 54.3% (active) in assay [5]; 55.7% (active) in assay [6]. Besides, the figures for the inhibition in assay [7] and in assay [8] were 62% (active) and 53.4% (active), respectively.
With `CCCCCCCC[n+]1cccc2c3ccccc3ccc21`, the inhibition in assay [1] is 78.5% (active); in assay [2] it was 81.6% (active); in assay [3], 59.1% (active); in assay [4] it was 83.7% (active); in assay [5] it was 77% (active); in assay [6] it was 107% (active). Moreover, the inhibition in assay [7] is 92.8% (active); in assay [8], 93.8% (active).
`Cc1ccc(-n2c(-c3ccc(Br)cc3)c[n+]3c2CCc2ccc4cccnc4c2-3)cc1`: the inhibition is 89.4% (active) in assay [1]; 86.1% (active) in assay [2]; 74.8% (active) in assay [3]; 87.5% (active) in assay [4]; 83.8% (active) in assay [5]; 111% (active) in assay [6]. Moreover, the inhibition in assay [7] is 95.8% (active); in assay [8] it was 96.3% (active).
For the compound `O=NN(CC(=O)NNc1ccccc1)CC(=O)NNc1ccccc1`, the inhibition in assay [1] is 22.6%; in assay [2] it was 29.9% (active); in assay [3], 9.03%; in assay [4], 27.5% (active); in assay [5], 37.4% (active); in assay [6], 58.7% (active). Moreover, the inhibition was 53.1% (active) in assay [7] and 67.5% (active) in assay [8].
In the case of `CCN(CC)c1ccc2nc3ccccc3[n+](CC)c2c1`, the inhibition in assay [1] is 50.2% (active); in assay [2], 54.2% (active); in assay [3] it was 40.5%; in assay [4] it was 59.6% (active); in assay [5], 69.4% (active); in assay [6], 88.3% (active). For the same compound, the inhibition in assay [7] is 80.2% (active); in assay [8] it was 68.7% (active).
Consider `CC1Cc2cc(-c3csc(NC(=O)Cc4cccs4)n3)ccc2N1S(C)(=O)=O` (centres undefined), for which the inhibition in assay [1] was 14.4%; in assay [2], 42.5% (active); in assay [3] it was -1.43%; in assay [4], 57.8% (active); in assay [5] it was 47.4% (active); in assay [6], 63.7% (active). Moreover, the inhibition in assay [7] was 62% (active); in assay [8] it was 69.9% (active).
`Cc1ccc2nc(NC(=O)CSCC(=O)OCC(=O)c3ccccc3)sc2c1`: the inhibition is 46.5% (active) in assay [1]; 39% (active) in assay [2]; 7.46% in assay [3]; 30.5% (active) in assay [4]; 19.2% in assay [5]; 52.4% (active) in assay [6]. Further, the inhibition in assay [7] is 39.6%; in assay [8], 32.6% (active).
Consider `Cc1ccc2[nH]cc(/C=C/c3cc[n+](C)cc3)c2c1`, for which the inhibition in assay [1] was 40.1%; in assay [2] it was 52.6% (active); in assay [3], 14.5%; in assay [4], 59.7% (active); in assay [5], 42.2% (active); in assay [6], 84% (active). The inhibition in assay [7] is 75.5% (active); in assay [8] it was 70.5% (active).
For the compound `CC[n+]1c(/C=C2\Sc3ccccc3N2C)ccc2cccc(C)c21`, the inhibition in assay [1] was 47.9% (active); in assay [2], 68% (active); in assay [3], 36.2%; in assay [4], 79.5% (active); in assay [5] it was 76.7% (active); in assay [6], 109% (active). For the same compound, the results for the inhibition in assay [7] and in assay [8] were 91.6% (active) and 87% (active), respectively.
Take `O=c1c2ccccc2sc2ccc(C#CC3(O)CCCCC3)cc12`: the inhibition is 87.4% (active) in assay [1]; 84.4% (active) in assay [2]; 76.2% (active) in assay [3]; 75% (active) in assay [4]; 84.3% (active) in assay [5]; 56% (active) in assay [6]. Moreover, the inhibition in assay [7] is 76.5% (active); in assay [8] it was 71.2% (active).
`CCCCC(=O)NC(c1ccccc1)c1ccc2cccnc2c1O` (centres undefined): the inhibition in assay [1] is 53.3% (active); in assay [2], 36.9% (active); in assay [3] it was 27.8%; in assay [4] it was 29.2% (active); in assay [5] it was 60.3% (active); in assay [6], 69.5% (active). Moreover, the inhibition in assay [7] was 63.6% (active); in assay [8], 73% (active).
As for `CCCCC(=O)NC(c1ccccc1Cl)c1ccc2cccnc2c1O` (centres undefined), the inhibition is 26.3% in assay [1]; 32.7% (active) in assay [2]; 41% in assay [3]; 50.9% (active) in assay [4]; 74.1% (active) in assay [5]; 76.5% (active) in assay [6]. The inhibition is 80.8% (active) in assay [7] and 74.4% (active) in assay [8].
Turning to `COc1ccc(NC(=O)c2cc(-c3cc(C)cc(F)c3)n[nH]2)cc1OC`, the inhibition in assay [1] is 23.5%; in assay [2] it was 44.4% (active); in assay [3], 15.5%; in assay [4], 33.5% (active); in assay [5] it was 39.5% (active); in assay [6] it was 55.6% (active). Moreover, the inhibition is 59.6% (active) in assay [7] and 61.5% (active) in assay [8].
With `CCCCCC[n+]1ccccc1/C=C/c1ccc(N(C)C)cc1`, the inhibition in assay [1] was 89.5% (active); in assay [2], 88.2% (active); in assay [3], 64% (active); in assay [4] it was 86.2% (active); in assay [5] it was 81.5% (active); in assay [6] it was 110% (active). Further, the inhibition in assay [7] is 94.8% (active); in assay [8], 94.7% (active).
Consider `Nc1nc(N)nc(-c2cc(O)ccc2O)n1`, for which the inhibition in assay [1] is 78.4% (active); in assay [2] it was 53.5% (active); in assay [3], 74.7% (active); in assay [4] it was 43.7% (active); in assay [5], 41.7% (active); in assay [6], 45.4% (active). For the same compound, the inhibition in assay [7] was 65.9% (active); in assay [8] it was 57.1% (active).
As to `CN(C)c1ccc(C=c2c3ccccc3n3c2c2c([n+]3C)CCCC2)cc1`, the inhibition in assay [1] is 75.3% (active); in assay [2], 81.7% (active); in assay [3], 55.7% (active); in assay [4] it was 81.8% (active); in assay [5], 79% (active); in assay [6], 110% (active). The results for the inhibition in assay [7] and in assay [8] were 94.3% (active) and 94.7% (active), respectively.
As to `Cn1cc(/C=C/c2cc[n+](C)cc2)c2cc(Cl)ccc21`, the inhibition in assay [1] is 21.6%; in assay [2], 43.1% (active); in assay [3] it was 21.5%; in assay [4] it was 38.8% (active); in assay [5] it was 47.9% (active); in assay [6], 81.2% (active). For the same compound, the inhibition in assay [7] was 78.8% (active); in assay [8], 73.9% (active).
As for `COc1ccccc1C(=O)Nc1nc(-c2ccc(S(=O)(=O)N3CCOCC3)cc2)cs1`, the inhibition was 68% (active) in assay [1]; 82.1% (active) in assay [2]; 41.6% in assay [3]; 74.5% (active) in assay [4]; 78.5% (active) in assay [5]; 98.4% (active) in assay [6]. Further, the results for the inhibition in assay [7] and in assay [8] were 83.7% (active) and 92.2% (active), respectively.

Source of the values: PubChem BioAssay.
